Compound activity: PubChem BioAssay, National Center for Advancing Translational Sciences (NCATS)
RXFP1 agonist = agonists of human relaxin receptor RXFP1; Q9HBX9; HEK293T-RXFP1 cAMP TR-FRET, 30 min; response scale: percent of porcine relaxin response, buffer zero; Potency, µM (highest dose often 57.5 µM), most hits filed as activators; 370,000 compounds, 0.3% hits; active = well fitted activation curve with a large enough effect; inconclusive = small, poorly fitted or top-dose-only effect; also: nearly all actives have a fitted effect of over 60% in size
Target sequence (Q9HBX9 whole entry, looked up): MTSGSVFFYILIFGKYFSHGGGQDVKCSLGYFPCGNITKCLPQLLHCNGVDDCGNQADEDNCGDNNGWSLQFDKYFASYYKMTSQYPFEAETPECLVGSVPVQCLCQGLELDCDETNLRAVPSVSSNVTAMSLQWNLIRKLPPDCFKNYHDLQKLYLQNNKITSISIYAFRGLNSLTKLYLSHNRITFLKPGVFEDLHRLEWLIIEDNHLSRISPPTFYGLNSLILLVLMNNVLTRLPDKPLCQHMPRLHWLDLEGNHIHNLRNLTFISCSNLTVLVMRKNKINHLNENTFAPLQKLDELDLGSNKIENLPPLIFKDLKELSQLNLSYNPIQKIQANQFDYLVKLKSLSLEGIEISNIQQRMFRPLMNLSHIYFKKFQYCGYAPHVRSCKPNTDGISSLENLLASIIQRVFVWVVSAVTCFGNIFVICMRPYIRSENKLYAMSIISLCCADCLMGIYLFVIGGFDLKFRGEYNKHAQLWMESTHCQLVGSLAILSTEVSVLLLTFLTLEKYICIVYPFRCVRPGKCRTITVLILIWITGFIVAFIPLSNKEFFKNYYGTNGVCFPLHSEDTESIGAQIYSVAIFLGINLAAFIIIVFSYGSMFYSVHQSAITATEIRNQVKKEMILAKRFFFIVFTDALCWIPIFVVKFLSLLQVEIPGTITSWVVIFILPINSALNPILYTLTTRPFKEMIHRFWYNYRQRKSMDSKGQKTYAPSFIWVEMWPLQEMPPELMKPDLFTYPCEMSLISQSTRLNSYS
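Agonist response is measured as cAMP accumulation in an RXFP1-transfected HEK293T line under PDE4 inhibition. Values are scaled between buffer-only and 29 nM porcine relaxin, and EC50s come from standard Hill equation fits.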
pAkt inh = blocks phosphorylation of Akt. Neuro2A IGF-stimulated pAkt S473 HTRF, 20 min; active compounds read low. activity change, % for hits at 50 µM. 360,000 compounds, 0.32% hits. AID 651550; in the data active = activity change below about -80%; inconclusive = mostly about -51% to -80%
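Neuro2A cells (4,500/well, DMEM with 0.5% FBS) were treated with compound at a single 50 µM final concentration, stimulated with 6 nM IGF for 20 min at 37 °C, and lysed. Phospho-Akt Ser473 was read by HTRF as 665/615 ratio ×10^4.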
gsp agonist = gsp mutant agonism; gsp mutant cells, cAMP HTRF, 30 min; Potency, µM (highest dose often 76.9 µM), actives largely listed as activators; 340,000 compounds, 0.13% hits; AID 624287; active = well fitted activation curve with a large enough effect; inconclusive = small, poorly fitted or top-dose-only effect, or another doubt; inactive = no such curve, though single readings can be large or run the other way; cell line not stated here;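 also: phosphodiesterase inhibitor Ro 20-1724 added with compounds to block cAMP breakdown; nearly all actives have a fitted effect of over 60% in size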
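Cells in DMEM/10% FBS with G418 were pretreated with compounds in DMSO plus […] (300 uM stock) for 30 min at 37C. cAMP was measured by HTRF (cAMP-d2 plus anti-cAMP antibody-K) after 30 min at room temperature.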
RXFP1 antag = antagonists of human relaxin receptor RXFP1 | activity change, negative = inhibition, % at 57.5 µM | AID 1259400 | Q9HBX9 | HEK293-RXFP1, relaxin-stimulated cAMP HTRF, 30 min; active compounds read low | 350,000 compounds, 0.59% hits;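 active = activity change of -60% or lower, but not beyond a set lower limit; inconclusive = change between -60% and -40%, or beyond the set limit; inactive = change above -40%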
gsp antag = antagonists of gsp mutant (McCune-Albright syndrome); gsp-mutant cells, cAMP HTRF, 30 min; Potency, µM (highest dose often 76.9 µM), actives largely listed as inhibitors; 340,000 compounds, 0.4% hits; calls by dose curve; cell line not stated here;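 also: intracellular cAMP measured with PDE inhibitor Ro 20-1724 present during compound exposure; nearly all actives have a fitted effect of over 65% in size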
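HTRF cAMP measurement after 30 min RT detection following 30 min, 37C compound treatment alongside […] (added as 300 uM solution) in G418-selected cells seeded at 2000/well and grown 16–24 h.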
Numbers stand for hits; ! = a repeat was not active; [ ] = remark or other dose. Shown are actives, neighbours in structure and some others; about 1.2% of the full set was active somewhere.

For C=CCN=c1scc(-c2ccco2)n1/N=C/c1ccc(O)c(O)c1O the results were RXFP1 agonist inactive, pAkt inh inactive, gsp agonist inactive[15.4 µM], RXFP1 antag inconclusive and gsp antag inactive.
Screening C=CCn1c(=O)n([C@@H]2O[C@H](CO)[C@@H](O)[C@H]2O)c2nc(N)[nH]c(=O)c21 returned RXFP1 antag inactive.
For CCOc1ccc(CCNc2ncnc3onc(-c4ccc(Cl)cc4)c23)cc1 the results were RXFP1 agonist inactive and RXFP1 antag inactive.
`O=c1[nH]c2ccc(NC(=S)NC3CCCCC3)cc2[nH]1` gave RXFP1 agonist inactive, pAkt inh inactive, gsp agonist inactive[15.4 µM] and RXFP1 antag inactive.
`CC(=O)N1CCC(=NNC(=O)c2cc3ccccc3cc2O)CC1` gave RXFP1 agonist inactive, gsp agonist inactive, RXFP1 antag -93 and gsp antag inconclusive.
`CCOC(=O)C1=C(C)NC2=C(C(=O)C(C(=O)OCC)C(c3cccc(OC)c3)C2)C1c1ccccn1` (stereo unspecified) gave RXFP1 agonist inactive, pAkt inh inactive, gsp agonist inconclusive, RXFP1 antag inactive and gsp antag inactive.
For C/C=C(/C)C(=O)OC1CC(C)(C)C[C@H]2C3=CC[C@@H]4[C@@]5(C)CCC(O[C@@H]6O[C@@H](C(=O)O)[C@@H](O)C(O[C@@H]7OC[C@H](O)[C@@H](O)[C@@H]7O[C@@H]7OC(CO)C(O)[C@@H](O)[C@@H]7O)C6O[C@@H]6OC(CO)C(O)C(O)C6O)[C@@](C)(CO)[C@@H]5CC[C@]4(C)[C@]3(C)CC(O)[C@@]12CO (stereo partly specified) the results were pAkt inh inactive and gsp antag 50µM.
For CC1(C)CC(=O)C2=C(C1)NC1=C(C(=O)c3ccccc31)C2c1cc([N+](=O)[O-])ccc1O (stereo unspecified) the results were RXFP1 agonist inconclusive, pAkt inh inactive, gsp agonist 14.1µM, RXFP1 antag inactive and gsp antag inactive.
CP(=O)(COC(=O)c1ccccc1)COC(=O)c1ccccc1 was read as RXFP1 agonist inactive, pAkt inh inactive, gsp agonist inactive, RXFP1 antag inactive and gsp antag inactive[15.4 µM].
`CC1(C)N=C(N)N=C(N)N1CCCCc1ccccc1` gave pAkt inh inactive, gsp agonist 14µM, RXFP1 antag inactive and gsp antag inactive.
CC(=O)CSc1nc(-c2cccs2)c(C#N)c(=O)[nH]1 was read as RXFP1 agonist 14µM, pAkt inh inactive, gsp agonist inconclusive, RXFP1 antag inactive and gsp antag inactive.
CCOC(=O)c1cn(-c2ccccc2)nc1-c1cccnc1 was read as RXFP1 agonist inactive, pAkt inh inactive, gsp agonist inactive, RXFP1 antag inactive and gsp antag inactive.
`COc1ccc(NC(=O)CSc2nc(O)cc(=O)n2-c2ccc(OC)cc2)cc1` gave RXFP1 agonist inactive, pAkt inh inactive, gsp agonist inconclusive, RXFP1 antag -78 and gsp antag inconclusive.
`CC(C)c1ccc(NS(=O)(=O)c2ccc3nc(-c4ccccc4)[nH]c3c2)cc1` gave RXFP1 agonist inactive and RXFP1 antag -69.
Screening Cc1ccc(CCNC(=O)c2ccc(CNS(=O)(=O)c3ccc(F)cc3)cc2)cc1 returned RXFP1 agonist inactive and RXFP1 antag -71.
Screening CCc1ccc(/C=N/NC(=O)c2cc(-c3ccncc3)nc3ccccc23)s1 returned RXFP1 agonist inactive, pAkt inh inactive, gsp agonist inactive, RXFP1 antag inactive and gsp antag inactive.
CCn1c(=S)[nH]c2c(c1=O)C(C)(C)Cc1ccccc1-2 was read as RXFP1 agonist 16µM, pAkt inh inactive, gsp agonist 2.8µM, RXFP1 antag inactive and gsp antag inactive.
Screening COc1ccc(N2CCN(C(=O)CCCCCn3c(=S)[nH]c4cc5c(cc4c3=O)OCO5)CC2)cc1 returned RXFP1 agonist inconclusive, pAkt inh inactive, gsp agonist inactive, RXFP1 antag inconclusive and gsp antag inactive.
For CC(c1ccccc1)N1C(=O)c2ccc(C(=O)Nc3ccc(Br)cc3C(=O)O)cc2C1=O (stereo unspecified) the results were RXFP1 agonist inactive, pAkt inh inactive, gsp agonist inactive, RXFP1 antag inactive and gsp antag 35µM.
`CCN(CC)c1ccc2c(-c3ccc(S(=O)(=O)O)cc3S(=O)(=O)[O-])c3ccc(=[N+](CC)CC)cc-3oc2c1` gave RXFP1 agonist 28µM, pAkt inh inactive, gsp agonist inactive[15.4 µM], RXFP1 antag inactive and gsp antag inactive.
CCc1ccc(-n2nc(C)c3c(C(=O)Nc4cccc(C(F)(F)F)c4)cc(C)nc32)cc1 was read as RXFP1 agonist inactive and RXFP1 antag inactive.
Screening O=C(Nc1ccc(N2CCN(C(=O)c3ccccc3F)CC2)cc1)c1cncc(Br)c1 returned RXFP1 agonist inactive, pAkt inh inactive, gsp agonist inactive, RXFP1 antag -82.2 and gsp antag inconclusive.
For COc1ccc(Cl)cc1NC(=O)CSc1cn(CC(=O)N2CCCCCC2)c2ccccc12 the results were RXFP1 agonist inactive and RXFP1 antag inactive.
`Cc1ccc(NS(=O)(=O)c2c(C)nc3sccn3c2=O)cc1` gave RXFP1 agonist inactive, pAkt inh inactive, gsp agonist inactive, RXFP1 antag -79 and gsp antag inactive.
`CCOC(=O)c1ccc(NC(=O)CC2C(=O)N(c3ccc(F)cc3)C(=O)N2Cc2ccc3c(c2)OCO3)cc1` (stereo unspecified) gave RXFP1 agonist inactive.
`CCCCCC1CCC(c2n[nH]c(=S)n2C)CC1` (stereo unspecified) gave RXFP1 agonist inactive, pAkt inh inactive, gsp agonist inactive[15.4 µM], RXFP1 antag -64 and gsp antag inactive.
CC(=O)NCCOc1cccc2ccccc12 was read as RXFP1 agonist inactive, pAkt inh inactive, gsp agonist inactive, RXFP1 antag inactive and gsp antag inactive.
CN(C)CCN1C(=O)C(O)=C(C(=O)c2ccco2)C1c1ccccc1F (stereo unspecified) was read as RXFP1 agonist inactive, pAkt inh -121%, gsp agonist inconclusive, RXFP1 antag inactive and gsp antag inactive.
`CN=c1scc(-c2cccs2)n1/N=C/c1ccc(O)c(O)c1O` gave RXFP1 agonist inactive, pAkt inh inactive, gsp agonist inactive, RXFP1 antag -63.3 and gsp antag inactive.
Screening Cc1cccc(OCCCC(=O)O)c1 returned RXFP1 agonist inactive, pAkt inh inactive, gsp agonist inactive, RXFP1 antag inactive and gsp antag inactive.
Screening CCCCC(O)(c1ccc(F)cc1)C(CN1CCOCC1)c1ccc(Cl)cc1 (stereo unspecified) returned RXFP1 agonist inactive, pAkt inh inactive, gsp agonist inactive, RXFP1 antag -77 and gsp antag inactive.
For CC1CCN(C(=O)Cn2cc(SCC(=O)NCc3ccccc3Cl)c3ccccc32)CC1 the results were RXFP1 agonist inactive and RXFP1 antag inactive.
Screening Cn1c(=O)n(C)c2cc(NS(=O)(=O)c3ccc(C(C)(C)C)cc3)c(NCc3ccccc3)cc21 returned RXFP1 agonist inactive and RXFP1 antag inactive.
For O=[N+]([O-])/C=C/c1cn(Cc2ccccc2)c2ccccc12 the results were RXFP1 agonist inactive, pAkt inh inactive, gsp agonist inactive, RXFP1 antag inconclusive and gsp antag inactive.
For COc1ccc(SCc2cc(=O)c3cc(Cl)ccc3[nH]2)cc1 the results were RXFP1 agonist inactive and RXFP1 antag inactive.
O=C1CCCC/C1=C/Nc1ccc(S(=O)(=O)Nc2ncccn2)cc1 was read as RXFP1 agonist inactive, pAkt inh -120%, gsp agonist inactive, RXFP1 antag inactive and gsp antag inactive.
Cc1nc2scc(C)n2c(=O)c1S(=O)(=O)N1CCN(c2ccccn2)CC1 was read as RXFP1 agonist 25.1µM, pAkt inh inactive, gsp agonist inactive[15.4 µM], RXFP1 antag inactive and gsp antag inactive.
